# Measurements published in PubChem BioAssay.
# Activity calls are given as the source filed them. Unless noted, the rule behind the calls is not given here.
# Columns and labels:
# [1] = system: Wnt5a (protein binding on small-molecule microarray); assay: Wnt5a binders on small-molecule microarray, primary screen, biophysical, 635/667 nm fluorescence (AID 1142); details: 635 nm fluorescence, higher = more signal;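 note: fluorescence read at 667 nm with signal to noise per printed feature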
# [2] = cell viability in Huh7 cells, primary screen, cytotoxicity control for HCV replication inhibitor project, CellTiter-Glo luminescence, basal, 48 h (AID 1143); details: Huh7 HCV replicon, higher = more signal, called active from +8 up or from −8 down;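 note: Huh7 hepatoma cells carrying a hepatitis C replication reporter with no stimulus; test concentration not given here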
# [3] = P. aeruginosa biofilm formation inhibitors, primary screen, PAO1 strain, BacTiter-Glo luminescence, LB-PBS (AID 1144); details: 12 h, higher = more signal
# [4] = CREB reporter modulators without forskolin, primary screen, cell-based, PC12, CRE-LacZ reporter, unstimulated (AID 1145); details: no forskolin, luminescence, 4.5 h, higher = more signal, called active from +8 up or from −8 down
# [5] = CREB reporter modulators under forskolin, primary screen, cell-based, PC12, CRE-LacZ reporter, forskolin-stimulated (AID 1146); details: luminescence, 4.5 h, higher = more signal, called active from +8 up or from −8 down;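 note: PC12 cells with 6xCRE LacZ reporter stimulated by forskolin 10 µM; beta-galactosidase reporter signal reflecting CREB driven transcription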
# [6] = target: Streptavidin (Streptomyces avidinii) (UniProt P22629); assay: streptavidin binders on small-molecule microarray, primary screen, artefact control for SMM compound annotation, biophysical, 635/667 nm fluorescence (AID 1147); details: streptavidin binding, higher = more signal;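 note: signal reflects streptavidin binding to arrayed compounds as a control protein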
# Chain of Streptavidin (Streptomyces avidinii) (P22629 whole entry, looked up): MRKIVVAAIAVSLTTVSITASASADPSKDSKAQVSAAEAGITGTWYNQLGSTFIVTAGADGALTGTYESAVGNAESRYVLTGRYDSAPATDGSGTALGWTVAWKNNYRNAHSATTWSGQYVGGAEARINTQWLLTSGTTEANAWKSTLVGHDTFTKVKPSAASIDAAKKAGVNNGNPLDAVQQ
# [7] = small-molecule binders of probe aInhba, primary screen, biochemical, small-molecule microarray, 635/667 nm fluorescence (AID 1148); details: higher = more signal;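 note: score merges 667nm spot fluorescence with signal-to-noise for antibody binding to printed compounds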
# Torsin-1A (Homo sapiens) [8] = target: Torsin-1A (Homo sapiens) (UniProt O14656); assay: torsin A binders from cell lysate, primary screen, small-molecule microarray, wild-type, 635/667 nm (AID 1149); details: COS7 hTOR1A-WT lysate, 635 nm fluorescence, higher = more signal
# Chain of Torsin-1A (Homo sapiens) (O14656 whole entry, looked up): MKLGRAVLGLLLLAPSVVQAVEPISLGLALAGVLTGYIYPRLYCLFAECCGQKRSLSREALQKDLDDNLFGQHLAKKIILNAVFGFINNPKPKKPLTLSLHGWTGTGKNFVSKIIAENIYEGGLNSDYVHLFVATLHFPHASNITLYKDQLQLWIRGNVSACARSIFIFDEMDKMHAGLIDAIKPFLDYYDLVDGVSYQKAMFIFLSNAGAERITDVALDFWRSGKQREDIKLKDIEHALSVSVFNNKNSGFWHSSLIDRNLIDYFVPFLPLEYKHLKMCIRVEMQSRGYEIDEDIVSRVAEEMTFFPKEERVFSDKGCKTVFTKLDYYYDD
# Torsin-1A (Homo sapiens) [9] = target: Torsin-1A (Homo sapiens) (UniProt O14656); assay: small-molecule binders of mutant TOR1A in lysate, primary screen, cell lysate, small-molecule microarray, COS7 lysate, 635/667 nm fluorescence (AID 1150); details: COS7 hTOR1A mutant lysate, 635 nm fluorescence, higher = more signal;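 note: score pools 667 nm emission and signal to noise measuring lysate protein binding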
# [10] = system: Sonic hedgehog protein (Shh); assay: small-molecule binders of Shh protein, primary screen, biochemical, small-molecule microarray, 635/667 nm fluorescence (AID 1151); details: small-molecule microarray binding, 635 nm fluorescence; higher = more signal;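 note: Shh protein binding to compounds spotted on small-molecule microarray slides; score combines spot fluorescence intensity with signal-to-noise across triplicate slides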
# [11] = E. coli DRC41 culture turbidity changes, primary screen, E. coli filamentation inducer project, strain DRC41, OD650, 48 h (AID 1152);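 note: E. coli MC1000 strain DRC41 lacking acrAB efflux pump and sulA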; details: E. coli DRC41 (acrAB sulA), higher = more signal, called active from +8 up or from −8 down
# [12] = small-molecule binders of probe aLefty1, primary screen, biochemical, small-molecule microarray, 635/667 nm fluorescence (AID 1153); details: higher = more signal;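 note: score merges spot fluorescence with signal-to-noise ratio from the scanned slide images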
# [13] = PSAC antagonists in infected red cells, primary screen, cell-based, P. falciparum Indochina, OD700, 1 h (AID 1154); details: P. falciparum Indochina infected RBC osmotic lysis, higher = more signal, called active from +8 up or from −8 down
# [14] = PSAC antagonists in infected red cells, primary screen, cell-based, P. falciparum Indochina, OD700, 2 h (AID 1155);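 note: lysis reports solute entry through the parasite surface anion channel PSAC; channel blockers reduce lysis of infected cells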; details: P. falciparum Indochina infected erythrocytes, osmotic lysis OD700; higher = more signal, called active from +8 up or from −8 down
# [15] = osmotic lysis modulators in infected erythrocytes, primary screen, PSAC antagonist project, cell-based, P. falciparum Indochina, OD700, 3 h (AID 1156); details: higher = more signal, called active from +8 up or from −8 down
# [16] = PSAC antagonists in infected red cells, primary screen, cell-based, P. falciparum Indochina, OD700, 18 h (AID 1157); details: P. falciparum Indochina infected erythrocytes, osmotic lysis OD700, 18 h; higher = more signal, called active from +8 up or from −8 down
# [17] = modulators of S6 phosphorylation in cells, primary screen, cell-based, A549, cytoblot, luminescence, serum-stimulated (AID 1158); details: A549 phospho-S6 cytoblot, 5 h, higher = more signal;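 note: serum-stimulated A549 lung adenocarcinoma cells; signal is phosphorylated S6 detected by cytoblot immunostaining with HRP secondary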
# [18] = target: NADPH oxidase 2 (Homo sapiens) (UniProt P04839); assay: NOX2-dependent H2O2 signal modulators, primary screen, NOX inhibitor project, cell-based, HEK293-NOX2, PMA-stimulated, Amplex Red fluorescence (AID 1159); details: 45 min, higher = more signal, called active from +8 up or from −8 down; note: test concentration not given here
# Chain of NADPH oxidase 2 (Homo sapiens) (P04839 whole entry, looked up): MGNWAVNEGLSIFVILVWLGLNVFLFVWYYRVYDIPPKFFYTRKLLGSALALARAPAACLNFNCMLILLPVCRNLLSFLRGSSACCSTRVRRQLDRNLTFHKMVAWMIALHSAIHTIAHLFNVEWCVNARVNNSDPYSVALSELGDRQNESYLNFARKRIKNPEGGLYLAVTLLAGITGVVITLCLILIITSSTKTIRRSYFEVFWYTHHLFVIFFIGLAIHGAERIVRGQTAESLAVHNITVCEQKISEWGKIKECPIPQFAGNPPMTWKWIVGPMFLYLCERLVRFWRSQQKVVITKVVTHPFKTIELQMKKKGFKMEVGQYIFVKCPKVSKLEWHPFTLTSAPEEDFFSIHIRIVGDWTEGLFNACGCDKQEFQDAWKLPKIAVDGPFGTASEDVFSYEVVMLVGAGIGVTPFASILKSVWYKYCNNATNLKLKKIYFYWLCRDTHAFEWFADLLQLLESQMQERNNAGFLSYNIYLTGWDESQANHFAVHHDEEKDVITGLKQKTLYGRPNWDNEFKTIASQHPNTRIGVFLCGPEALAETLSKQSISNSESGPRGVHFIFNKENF
# [19] = target: NADPH oxidase 4 (Homo sapiens) (UniProt Q9NPH5); assay: NOX4-dependent H2O2 signal modulators, primary screen, NOX inhibitor project, cell-based, HEK293-NOX4, tetracycline-induced, Amplex Red fluorescence (AID 1160); details: 45 min, higher = more signal, called active from +8 up or from −8 down
# Chain of NADPH oxidase 4 (Homo sapiens) (Q9NPH5 whole entry, looked up): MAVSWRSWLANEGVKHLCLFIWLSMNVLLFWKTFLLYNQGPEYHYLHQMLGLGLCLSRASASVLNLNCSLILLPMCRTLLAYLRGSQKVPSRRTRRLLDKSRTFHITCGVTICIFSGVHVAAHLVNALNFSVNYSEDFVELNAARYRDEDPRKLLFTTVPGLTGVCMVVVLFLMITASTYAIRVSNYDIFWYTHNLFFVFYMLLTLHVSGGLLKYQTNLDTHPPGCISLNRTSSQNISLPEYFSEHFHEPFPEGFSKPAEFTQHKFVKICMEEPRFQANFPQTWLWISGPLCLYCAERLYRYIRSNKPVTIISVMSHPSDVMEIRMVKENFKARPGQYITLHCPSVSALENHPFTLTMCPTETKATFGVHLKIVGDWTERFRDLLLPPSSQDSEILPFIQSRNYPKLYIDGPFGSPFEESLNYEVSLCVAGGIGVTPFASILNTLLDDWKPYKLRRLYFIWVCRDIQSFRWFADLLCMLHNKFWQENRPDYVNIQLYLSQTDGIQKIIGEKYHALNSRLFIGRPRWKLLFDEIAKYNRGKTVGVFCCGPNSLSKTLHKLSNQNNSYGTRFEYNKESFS
# [20] = target: NADPH oxidase 5 (Homo sapiens) (UniProt Q96PH1); assay: NOX5-dependent H2O2 signal modulators, primary screen, NOX inhibitor project, cell-based, HEK293-NOX5, Amplex Red fluorescence (AID 1161); details: HEK293-NOX5, ionomycin, 45 min, higher = more signal
# Chain of NADPH oxidase 5 (Homo sapiens) (Q96PH1 whole entry, looked up): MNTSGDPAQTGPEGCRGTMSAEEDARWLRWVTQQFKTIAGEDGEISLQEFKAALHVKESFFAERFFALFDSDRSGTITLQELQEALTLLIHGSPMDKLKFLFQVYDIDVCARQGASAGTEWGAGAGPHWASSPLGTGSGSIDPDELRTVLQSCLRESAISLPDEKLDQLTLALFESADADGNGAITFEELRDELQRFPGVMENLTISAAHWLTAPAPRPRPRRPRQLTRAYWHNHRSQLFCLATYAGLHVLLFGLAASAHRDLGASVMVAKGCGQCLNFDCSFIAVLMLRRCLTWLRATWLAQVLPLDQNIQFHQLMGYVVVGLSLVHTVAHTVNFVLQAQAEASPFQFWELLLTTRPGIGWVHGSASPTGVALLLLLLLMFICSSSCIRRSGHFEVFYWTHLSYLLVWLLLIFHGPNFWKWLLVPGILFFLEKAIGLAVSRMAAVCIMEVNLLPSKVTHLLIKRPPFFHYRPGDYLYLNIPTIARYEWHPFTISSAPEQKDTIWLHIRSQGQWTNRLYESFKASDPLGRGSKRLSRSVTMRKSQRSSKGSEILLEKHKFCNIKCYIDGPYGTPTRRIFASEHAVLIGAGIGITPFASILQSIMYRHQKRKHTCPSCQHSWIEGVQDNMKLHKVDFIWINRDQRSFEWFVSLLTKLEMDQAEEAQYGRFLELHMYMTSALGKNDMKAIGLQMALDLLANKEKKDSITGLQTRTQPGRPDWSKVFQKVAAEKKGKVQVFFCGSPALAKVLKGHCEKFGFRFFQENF
Compound,composite z-score [1],z-score [2],z-score [3],z-score [4],z-score [5],composite z-score [6],composite z-score [7],composite z-score (Torsin-1A (Homo sapiens) [8]),composite z-score (Torsin-1A (Homo sapiens) [9]),composite z-score [10],z-score [11],composite z-score [12],z-score [13],z-score [14],z-score [15],z-score [16],z-score [17],z-score [18],z-score [19],z-score [20]
CC(C)CCC[C@@H](C)[C@H]1CC[C@@]2(C)C3=C(CC[C@]12C)[C@@]1(C)CC[C@H](OC(=O)c2ccc(C(F)(F)F)nc2)C(C)(C)C1CC3 (stereo not given in full),0.0419,-0.878 (inactive),-0.14 (inactive),0.399 (inactive),-0.121 (inactive),0.536,0.0411,0.379,0.347,1.04,3.47 (inactive),-0.155,-1.05 (inactive),-0.693 (inactive),0.103 (inactive),-2.61 (inactive),2.5,-0.971 (inactive),0.129 (inactive),0.933
C=CCOC(=O)[C@H]1[C@@H]2C(=O)O[C@@H](c3ccccc3)[C@@H](c3ccccc3)N2[C@@H](c2ccc(OCCOC(=O)[C@H]3C[C@H]4C(=O)N[C@@H](CCCCN(C)C)C(=O)N4[C@H]3c3cccc(OCCO)c3)cc2)[C@]12C(=O)Nc1ccc(I)cc12,0.559,-0.366 (inactive),0.772 (inactive),-0.671 (inactive),0.892 (inactive),0.457,0.12,0.166,0.629,2.27,-1.61 (inactive),-0.156,-1.87 (inactive),0.381 (inactive),-0.0437 (inactive),0.375 (inactive),-0.529,2.18 (inactive),1.01 (inactive),1.06
COc1cc(CO)cc(I)c1O[C@H]1C=C(C(=O)NCCO)C[C@@H](N(C(=O)c2cc3ccccc3oc2=O)C2CCCCCC2)[C@@H]1O,0.021,-2.46 (inactive),-0.269 (inactive),-0.153 (inactive),-0.94 (inactive),0.0378,-0.157,-0.113,0.347,1.33,1.07 (inactive),-0.0646,4.63 (inactive),-0.78 (inactive),1.19 (inactive),-1.9 (inactive),1.95,0.202 (inactive),0.881 (inactive),1.2
C[N+](C)(C)CCCC[C@@H]1NC(=O)[C@@H]2C[C@H](C(=O)NCCCCCN)[C@H](c3ccc(O)cc3)N2C1=O,0.557,-0.496 (inactive),-0.771 (inactive),0.143 (inactive),-0.441 (inactive),1.49,0.491,0.632,0.659,1.61,1.31 (inactive),0.906,0.455 (inactive),0.0158 (inactive),-0.284 (inactive),-1.78 (inactive),0.612,-0.102 (inactive),-0.316 (inactive),1.33
O=C1NC(=O)C2C1C=CC(C(O)C=Cc1ccc([N+](=O)[O-])cc1)N2Nc1ccc(Cl)cc1Cl (stereo not given),0.28,0.099 (inactive),-0.402 (inactive),0.253 (inactive),0.342 (inactive),1.14,0.317,0.339,0.417,-0.08,-2.11 (inactive),0.501,10.1 (active),2.46 (inactive),2.09 (inactive),1.66 (inactive),-1,-0.82 (inactive),-6 (inactive),-1.45
O=C(CS)NCCCCCNC(=O)[C@@H]1C[C@@H]2C(=O)NCC(=O)N2[C@@H]1c1ccc(O)cc1,-0.0716,-0.454 (inactive),-0.171 (inactive),0.281 (inactive),0.208 (inactive),-0.618,0.0275,0.507,0.0395,1.44,1.6 (inactive),-0.101,0.802 (inactive),0.0605 (inactive),-0.194 (inactive),0.179 (inactive),-0.259,1.18 (inactive),-0.584 (inactive),1.67
CC=CC(O)C1C=CC2C(=O)N(C)C(=O)C2N1N(c1ccccc1)c1ccccc1 (stereo not given),0.16,0.695 (inactive),0.305 (inactive),-0.326 (inactive),0.493 (inactive),0.29,0.0536,2.7,1.3,0.306,-1.3 (inactive),-0.101,-0.553 (inactive),0.603 (inactive),-0.461 (inactive),1.12 (inactive),-0.674,-0.633 (inactive),-0.176 (inactive),-0.111
COc1ccc([Si](C)(C)[C@H]2[C@H](CC(=O)N3CCC[C@H]3CO)O[C@@]3(C(=O)N(Cc4cccc(N5CCOC5=O)c4)c4ccccc43)[C@@H]2C)cc1,0.307,-5.09 (inactive),0.621 (inactive),0.395 (inactive),-0.135 (inactive),0.0063,-0.0468,0.716,0.58,1.99,1.18 (inactive),-0.017,4.76 (inactive),1.13 (inactive),0.618 (inactive),0.722 (inactive),0.305,1.73 (inactive),1.76 (inactive),4.67
COCCOC(=O)N1C(=O)[C@@]2(c3ccccc31)[C@H](C(=O)N1CCc3cc(OC)c(OC)cc3C1)[C@H]1C(=O)O[C@H](c3ccccc3)[C@H](c3ccccc3)N1[C@@H]2c1ccc(O)cc1,0.622,-3.5 (inactive),-0.726 (inactive),-0.0515 (inactive),2.99 (inactive),1.39,-0.0889,1.06,1.31,1.96,3.04 (inactive),-0.0186,0.927 (inactive),-0.751 (inactive),-0.965 (inactive),-1.93 (inactive),2.38,0.571 (inactive),0.549 (inactive),1.2
